Results on 34 compounds are retold here after article PMC4102417.

This test has as its system murine 3T3 fibroblasts. Kind of test: primary screen, percent viability or growth; higher = less effect of the substance. How it is done: Similarly, for measuring the cytotoxicity concentration (CC50) for 3T3 fibroblast cells, cultures were incubated with drugs for 72 hours and developed using Alamar Blue (Alamar Biosciences Inc, Sacramento, CA) as previously described.
As for `CNc1ccccc1C(=O)N1CCc2c([nH]c3ccccc23)C1=O`, the “Mammalian (3T3) cell % growth at 10 uM” value turned out to be 75.7%.
On to `OCCN1CCN(CCCN2c3ccccc3Sc3ccc(Cl)cc32)CC1`, for which the “Mammalian (3T3) cell % growth at 10 uM” value was 66.6%.
`CCC1(O)CC(OC2CC(N(C)C)C(O)C(C)O2)c2c(cc3c(c2O)C(=O)c2c(O)ccc(O)c2C3=O)C1C(=O)OC` (stereo not shown): the “Mammalian (3T3) cell % growth at 10 uM” value is reported as 0.8%.
The result for `N[C@@H](Cc1ccc(O)c(O)c1)C(=O)O` reads 3.9%; that for `CC(=O)OC1CCC2(C)C3=C(CCC2C1(C)C)C1(C)CCC(C(C)CCC=C(C)C)C1(C)CC3` (stereo not shown), 87.6%; that for `COc1cc(NC(C)CCCN)c2ncccc2c1.O=P(O)(O)O.O=P(O)(O)O` (stereo not shown), 91.1%.
As to `C=CC(C1=CC(=O)C(OC)=CC1=O)c1ccc(OC)cc1` (stereo not shown), the “Mammalian (3T3) cell % growth at 10 uM” value was determined as 1.2%.
As to `CCN(CC)CCCC(C)Nc1c2ccc(Cl)cc2nc2ccc(OC)cc12.Cl.Cl` (stereo not shown), the “Mammalian (3T3) cell % growth at 10 uM” value came out at 5.3%.
`COc1ccc2cc1Oc1ccc(cc1)C[C@H]1c3c(cc4c(c3Oc3cc5c(cc3OC)CCN(C)[C@@H]5C2)OCO4)CCN1C`: the “Mammalian (3T3) cell % growth at 10 uM” value is reported as 33.1%.
With `O[C@H]1[C@H]2c3cc4c(cc3CN3CCC(=C[C@@H]1O)[C@H]23)OCO4`, the “Mammalian (3T3) cell % growth at 10 uM” value turned out to be 29.6%.
In the case of `COc1c(C)c2c(c(O)c1C/C=C(\C)CCC(=O)O)C(=O)OC2`, the “Mammalian (3T3) cell % growth at 10 uM” value is recorded as 97.2%.
To `Clc1ccc2c(c1)C(N1CCNCC1)=Nc1ccccc1O2` belongs 98%.
Take `COc1c(-c2coc3cc4c(cc3c2=O)CC(O)C(C)(C)O4)ccc2c1C=CC(C)(C)O2` (stereo not shown): the “Mammalian (3T3) cell % growth at 10 uM” value was 59%.
Take `O=c1cc(-c2ccccc2)oc2c(O)c(O)ccc12`: the “Mammalian (3T3) cell % growth at 10 uM” value was determined as 72.6%.
Consider `CC1(C)C(=O)C=CC2(C)C1=C(O)C(=O)C1(C)C2CCC2(C)C(c3ccoc3)CC3OC321` (stereo not shown), for which the “Mammalian (3T3) cell % growth at 10 uM” value was 25.5%.
`CN(C)CCCN1c2ccccc2CCc2ccc(Cl)cc21.Cl`: the “Mammalian (3T3) cell % growth at 10 uM” value amounted to 84.6%.
As for `CCC1(O)C(=O)OCc2c1cc1n(c2=O)Cc2cc3cc(O)ccc3nc2-1` (stereo not shown), the “Mammalian (3T3) cell % growth at 10 uM” value is listed as 23.9%.
The result for `NCCCCNCCCN` reads 41%.
`CC12CCC3C(CCC4CC(O)CCC43C)C1CCC2=O` (stereo not shown): the “Mammalian (3T3) cell % growth at 10 uM” value was 100%.
`CC(C)CCC[C@@H](C)[C@H]1CC[C@H]2[C@@H]3C(=O)C=C4C[C@@H](O)CC[C@]4(C)[C@H]3CC[C@]12C`: the “Mammalian (3T3) cell % growth at 10 uM” value was found to be 68.5%.
For the compound `O=c1c(-c2cc(O)c(O)c(O)c2)coc2cc(O)c(O)c(O)c12`, the “Mammalian (3T3) cell % growth at 10 uM” value is 73.7%.
`Cc1nc2ccccn2c(=O)c1CCN1CCC(C(=O)c2ccc(F)cc2)CC1`: the “Mammalian (3T3) cell % growth at 10 uM” value came out at 91.6%.
Regarding `C=C(C)[C@@H]1CC[C@]2(CO)CC[C@]3(C)[C@H](CC[C@@H]4[C@@]5(C)CC[C@H](O)C(C)(C)[C@@H]5CC[C@]43C)[C@@H]12`, the “Mammalian (3T3) cell % growth at 10 uM” value worked out at 100%.
Regarding `Clc1ccc(COC(Cn2ccnc2)c2ccc(Cl)cc2Cl)cc1` (stereo not shown), the “Mammalian (3T3) cell % growth at 10 uM” value is on record as 100%.
In the case of `CC[C@H](C)C(=O)O[C@H]1CCC=C2C=C[C@H](C)[C@H](CC[C@@H]3C[C@@H](O)CC(=O)O3)[C@H]21`, the “Mammalian (3T3) cell % growth at 10 uM” value came out at 2.9%.
Regarding `O=C(O)/C=C/c1ccc(O)c(O)c1`, the “Mammalian (3T3) cell % growth at 10 uM” value was found to be 2.5%.
Take `CC(=O)O[C@]1(C(C)=O)CC[C@H]2[C@@H]3C=C(Cl)C4=CC(=O)CC[C@]4(C)[C@H]3CC[C@@]21C`: the “Mammalian (3T3) cell % growth at 10 uM” value is recorded as 97.4%.
The result for `COC(=O)C1(C)CCCC2(C)c3ccc(O)c(C(C)C)c3CCC12` (stereo not shown) reads 38.5%; that for `Oc1cc2c(cc1O)C1c3ccc(O)c(O)c3OCC1(O)C2` (stereo not shown), 100%.
The result for `CO[C@H]1C[C@H](O[C@H]2[C@H](C)[C@@H](O[C@@H]3O[C@H](C)C[C@H](N(C)C)[C@H]3O)[C@@H](C)C[C@@]3(CO3)C(=O)[C@H](C)[C@@H](O)[C@@H](C)[C@@H](C)OC(=O)[C@@H]2C)O[C@@H](C)[C@@H]1O.O=P(O)(O)O` reads 100%; that for `O=c1cc(-c2ccccc2)oc2cc(O)c(O)c(O)c12`, 4.9%.
Consider `CCC1(O)CC(O)c2c(cc3c(c2O)C(=O)c2c(O)ccc(O)c2C3=O)C1C(=O)OC` (stereo not shown), for which the “Mammalian (3T3) cell % growth at 10 uM” value was determined as 46.5%.
As for `C=CC(C)(O)CCC1C(=C)CCC2C(C)(CO)CCCC12C` (stereo not shown), the “Mammalian (3T3) cell % growth at 10 uM” value turned out to be 86.1%.
On to `Oc1ccc(/C=C\c2cc(O)cc(O)c2)cc1`, for which the “Mammalian (3T3) cell % growth at 10 uM” value is 24.8%.
